Reference: PubChem BioAssay (EPA / NIEHS)
Several values for one entry are separate records, joined by “and”; a condition that tells them apart may be missing. Equal entries are not always repeated. Results filed as inconclusive are left out. More than one record can exist for a structure, and the calls need not agree. Activity calls are given as the source filed them. Rule for the calls, unless noted: active = hit-call score of the fitted dose curve at least 0.9, where 1 is the maximum; inactive = score below 0.9.

Legend:
CD69, CD69 (gene 969) = test: BSK_SAg_CD69: BioMAP Diversity Plus: SAg Assay for CD69 Biomarker Activity (AID 2283089); conditions: primary human HUVEC with PBMC; actives raise or lower the signal;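 for AC50: cell surface CD69 protein quantified by ELISA with fluorescence detection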
In short: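 HUVEC co-cultured with PBMC were dosed with chemical, and CD69 was measured by ELISA with fluorescence read-out 24 h later. Bidirectional curve fitting used DMSO as negative control and activity baseline.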

[1] = read-out: Monocyte Chemoattractant Protein-1 (MCP1), CCL2 (gene 6347); test: BSK_SAg_MCP1: BioMAP Diversity Plus: SAg Assay for Monocyte Chemoattractant Protein-1 (MCP1) Biomarker Activity (AID 2283090); conditions: primary human HUVEC with PBMC; actives raise or lower the signal
In short: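 MCP-1 levels in the endothelial–PBMC SAg co-culture were quantified by ELISA at 24 h post-dosing; both increases and decreases versus DMSO scored. Cytotoxicity monitored by SRB total protein in parallel cultures.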

[2] = read-out: E-selectin (Homo sapiens) (UniProt P16581); test: BSK_SAg_Eselectin: BioMAP Diversity Plus: SAg Assay for Eselectin Biomarker Activity (AID 2283091); conditions: primary human HUVEC with PBMC; actives raise or lower the signal
In short: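 Cell-surface E-selectin is read by ELISA at 24 h in the SAg co-culture of HUVEC and PBMC. Curves are fitted in both directions relative to DMSO. Parallel SRB total-protein staining tracks overt toxicity.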

[3] = read-out: Monokine induced gamma interferon (MIG), CXCL9 (gene 4283); test: BSK_SAg_MIG: BioMAP Diversity Plus: SAg Assay for Monokine induced gamma interferon (MIG) Biomarker Activity (AID 2283092); conditions: primary human HUVEC with PBMC; actives raise or lower the signal
In short: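 HUVEC plus human PBMC co-culture, chemicals dosed and MIG (CXCL9) quantified by ELISA at 24 h. Bidirectional curve fitting against DMSO as negative control and baseline, so both gain and loss of signal count as activity.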

[4] = BSK_SAg_PBMCCytotoxicity: PBMC Cytotoxicity Assessment in the BioMAP Diversity Plus: SAg Assay (AID 2283093); conditions: primary human HUVEC with PBMC;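 note: PBMC viability measured as Alamar Blue reduction fluorescence at 546/580 nm; fitted both ways against DMSO so a hit may be loss or gain of signal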;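 for AC50: PBMC superantigen activated with SEB plus TSST-1 one hour after compound addition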
In short: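 Human umbilical vein endothelial cells co-cultured with PBMC; PBMC (75,000/well) pre-treated with compound 1 h, then activated with SEB and TSST-1 (20 ng/mL final each) for 90 h. Alamar Blue added 6 h, fluorescence 546/580 nm; bidirectional fit versus DMSO.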

[5] = read-out: Interleukin-8 (IL8), CXCL8 (gene 3576); test: BSK_SAg_IL8: BioMAP Diversity Plus: SAg Assay for Interleukin-8 (IL8) Biomarker Activity (AID 2283094); conditions: primary human HUVEC with PBMC; actives raise or lower the signal
In short: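 ELISA read-out of IL-8 in a primary human vascular co-culture (umbilical vein endothelium plus PBMC), taken 24 h after compound addition. Values derive from bidirectional fits against DMSO negative controls.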

[6] = BSK_SAg_Proliferation: Cell Proliferation Assessment in the BioMAP Diversity Plus: SAg Assay (AID 2283095); conditions: primary human HUVEC with PBMC;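 note: relative cell number as total protein by SRB absorbance in sub-confluent culture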
In short: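 Cells (endothelium plus PBMC, human primary) were dosed with chemical, cultured 96 h, fixed in 10% TCA and stained with 0.1% SRB. Absorbance at 560 nm gave relative protein, fitted bidirectionally relative to DMSO.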

[7] = BSK_SAg_SRB: Viability Assessment in the BioMAP Diversity Plus: SAg Assay (AID 2283096); conditions: primary human HUVEC with PBMC;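 note: cells read one day after compound addition; hits may be either gain or loss of signal compared with DMSO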
In short: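 Endothelial/PBMC primary human co-culture; compound 24 h; fix 10% TCA, stain 0.1% SRB, A560; protein content as cytotoxicity proxy; bidirectional curve fit, DMSO = baseline.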

[8] = biological target: Cytochrome P450 2C19 (Homo sapiens) (UniProt P33261); test: NVS_ADME_hCYP2C19: NovaScreen (NVS) CYP450-related Enzyme Activity (ADME) Assay for human CYP2C19 (AID 2283113; active = hit-call score of the fitted dose curve at least 0.9, where 1 is the maximum;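 for AC50: potency for inhibition seen as loss of fluorescent signal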)
In short: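 Compounds first screened in duplicate at 10 uM, then confirmed in concentration series. Insect-cell-expressed human CYP2C19 turned over a fluorogenic substrate, and fluorescence was read after 1 h. Inhibition taken as signal loss relative to acetonitrile.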

[9] = biological target: human CYP2D6, CYP2D6 (gene 1565) (UniProt P10635); test: NVS_ADME_hCYP2D6: NovaScreen (NVS) CYP450-related Enzyme Activity (ADME) Assay for human CYP2D6 (AID 2283107; active = hit-call score of the fitted dose curve at least 0.9, where 1 is the maximum)
human CYP2D6, CYP2D6 (gene 1565), sequence (P10635 whole entry, looked up): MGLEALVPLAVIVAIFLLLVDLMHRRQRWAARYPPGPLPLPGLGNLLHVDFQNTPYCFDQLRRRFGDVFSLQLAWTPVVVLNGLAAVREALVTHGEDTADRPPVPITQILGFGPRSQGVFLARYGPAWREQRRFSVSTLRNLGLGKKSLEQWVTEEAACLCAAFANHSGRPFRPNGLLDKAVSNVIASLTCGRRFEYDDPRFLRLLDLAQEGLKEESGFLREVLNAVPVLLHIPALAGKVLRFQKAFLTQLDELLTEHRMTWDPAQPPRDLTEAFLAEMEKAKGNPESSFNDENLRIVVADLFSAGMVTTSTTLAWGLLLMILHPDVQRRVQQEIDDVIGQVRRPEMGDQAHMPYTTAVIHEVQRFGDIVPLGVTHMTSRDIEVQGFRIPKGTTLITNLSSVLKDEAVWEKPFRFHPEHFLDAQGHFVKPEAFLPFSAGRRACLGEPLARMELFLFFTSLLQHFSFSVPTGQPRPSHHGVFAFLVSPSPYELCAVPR
In short: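 Fluorescence readout of recombinant CYP2D6 (insect-cell derived) activity after 1 h incubation with test chemical. Acetonitrile served as baseline, loss-of-signal direction. Single-concentration duplicate screening at 10 uM preceded concentration-response retesting.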

[10] = biological target: human CYP2C9, CYP2C9 (gene 1559) (UniProt P11712); test: NVS_ADME_hCYP2C9: NovaScreen (NVS) CYP450-related Enzyme Activity (ADME) Assay for human CYP2C9 (AID 2283108; active = hit-call score of the fitted dose curve at least 0.9, where 1 is the maximum)
human CYP2C9, CYP2C9 (gene 1559), sequence (P11712 whole entry, looked up): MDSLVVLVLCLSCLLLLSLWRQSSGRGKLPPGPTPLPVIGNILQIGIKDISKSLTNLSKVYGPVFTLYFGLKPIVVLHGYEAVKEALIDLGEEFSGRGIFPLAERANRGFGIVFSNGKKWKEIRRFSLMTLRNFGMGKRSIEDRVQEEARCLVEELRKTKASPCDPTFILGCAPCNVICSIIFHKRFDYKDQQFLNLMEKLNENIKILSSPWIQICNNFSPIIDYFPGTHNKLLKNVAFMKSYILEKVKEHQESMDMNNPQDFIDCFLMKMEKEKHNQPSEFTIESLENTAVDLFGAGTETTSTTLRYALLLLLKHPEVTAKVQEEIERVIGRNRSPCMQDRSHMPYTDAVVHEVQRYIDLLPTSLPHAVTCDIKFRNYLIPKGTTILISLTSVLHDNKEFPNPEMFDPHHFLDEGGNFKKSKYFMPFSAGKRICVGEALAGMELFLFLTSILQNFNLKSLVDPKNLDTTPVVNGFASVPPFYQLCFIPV
In short: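 Cell-free assay of recombinant human CYP2C9 produced in Sf9 cells, with enzyme activity read by fluorescence intensity 0.75 h after compound addition. Loss of signal versus an acetonitrile negative control indicates inhibition. Primary screen used 10 uM in duplicate; actives were retested in concentration series.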

[11] = biological target: Cytochrome P450 3A4 (Homo sapiens) (UniProt P08684); test: NVS_ADME_hCYP3A4: NovaScreen (NVS) CYP450-related Enzyme Activity (ADME) Assay for human CYP3A4 (AID 2283110; active = hit-call score of the fitted dose curve at least 0.9, where 1 is the maximum)
Cytochrome P450 3A4 (Homo sapiens), sequence (P08684 whole entry, looked up): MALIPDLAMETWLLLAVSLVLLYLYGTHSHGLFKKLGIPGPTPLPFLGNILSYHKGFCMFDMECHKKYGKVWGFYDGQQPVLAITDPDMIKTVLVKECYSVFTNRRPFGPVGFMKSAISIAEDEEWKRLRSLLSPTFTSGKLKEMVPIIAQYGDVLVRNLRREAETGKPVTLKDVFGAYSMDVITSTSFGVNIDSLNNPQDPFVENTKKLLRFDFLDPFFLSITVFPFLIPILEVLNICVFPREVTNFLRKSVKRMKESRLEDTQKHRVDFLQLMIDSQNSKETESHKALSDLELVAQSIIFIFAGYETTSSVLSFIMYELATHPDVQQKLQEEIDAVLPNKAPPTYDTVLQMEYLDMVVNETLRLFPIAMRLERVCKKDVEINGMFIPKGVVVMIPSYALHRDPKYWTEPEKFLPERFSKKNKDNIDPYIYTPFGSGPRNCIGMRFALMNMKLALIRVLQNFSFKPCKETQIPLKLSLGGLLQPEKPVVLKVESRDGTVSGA
In short: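 Cell-free assay using insect-cell-expressed human CYP3A4 with a fluorogenic substrate; fluorescence intensity was read 0.33 hour after dosing. Loss of signal relative to acetonitrile vehicle indicated inhibition. Primary single-concentration screen at 10 uM, in duplicate, then concentration series.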

[12] = biological target: human CYP1A2, CYP1A2 (gene 1544) (UniProt P05177); test: NVS_ADME_hCYP1A2: NovaScreen (NVS) CYP450-related Enzyme Activity (ADME) Assay for human CYP1A2 (AID 2283102; active = hit-call score of the fitted dose curve at least 0.9, where 1 is the maximum;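 note: potency for inhibition since loss of fluorescence marks reduced CYP1A2 activity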)
human CYP1A2, CYP1A2 (gene 1544), sequence (P05177 whole entry, looked up): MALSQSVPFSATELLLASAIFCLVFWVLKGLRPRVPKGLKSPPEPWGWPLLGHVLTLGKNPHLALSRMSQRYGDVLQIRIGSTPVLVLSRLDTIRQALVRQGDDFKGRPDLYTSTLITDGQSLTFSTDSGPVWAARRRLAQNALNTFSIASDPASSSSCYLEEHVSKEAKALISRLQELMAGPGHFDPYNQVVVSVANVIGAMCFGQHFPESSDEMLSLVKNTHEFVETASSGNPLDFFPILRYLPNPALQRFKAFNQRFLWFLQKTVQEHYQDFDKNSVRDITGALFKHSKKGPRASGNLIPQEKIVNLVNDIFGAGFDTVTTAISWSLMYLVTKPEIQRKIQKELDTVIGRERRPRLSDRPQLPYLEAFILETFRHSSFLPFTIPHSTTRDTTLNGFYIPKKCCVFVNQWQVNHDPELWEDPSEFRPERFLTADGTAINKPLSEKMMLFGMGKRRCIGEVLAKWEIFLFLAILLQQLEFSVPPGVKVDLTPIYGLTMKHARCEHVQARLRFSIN
In short: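 Enzyme activity of insect-cell-expressed human CYP1A2 measured by fluorescence 0.5 h after compound addition, relative to acetonitrile. Compounds first tested in duplicate at 10 uM, actives followed up in concentration series.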

[13] = biological target: human CYP4F12, CYP4F12 (gene 66002) (UniProt Q9HCS2); test: NVS_ADME_hCYP4F12: NovaScreen (NVS) CYP450-related Enzyme Activity (ADME) Assay for human CYP4F12 (AID 2283111; active = hit-call score of the fitted dose curve at least 0.9, where 1 is the maximum)
human CYP4F12, CYP4F12 (gene 66002), sequence (Q9HCS2 whole entry, looked up): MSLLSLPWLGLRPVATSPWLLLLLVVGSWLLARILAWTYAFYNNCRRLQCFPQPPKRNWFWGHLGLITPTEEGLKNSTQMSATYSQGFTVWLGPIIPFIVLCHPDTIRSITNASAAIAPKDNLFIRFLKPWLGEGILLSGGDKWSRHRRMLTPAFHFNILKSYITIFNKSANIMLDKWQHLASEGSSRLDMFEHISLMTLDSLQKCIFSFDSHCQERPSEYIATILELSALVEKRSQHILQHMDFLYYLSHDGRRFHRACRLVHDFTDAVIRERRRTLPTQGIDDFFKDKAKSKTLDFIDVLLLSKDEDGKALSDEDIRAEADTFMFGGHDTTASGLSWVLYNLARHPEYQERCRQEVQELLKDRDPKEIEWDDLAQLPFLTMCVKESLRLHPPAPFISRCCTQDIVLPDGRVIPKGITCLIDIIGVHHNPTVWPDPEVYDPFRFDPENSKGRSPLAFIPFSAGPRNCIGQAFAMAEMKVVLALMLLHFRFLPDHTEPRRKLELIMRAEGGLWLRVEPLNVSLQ
In short: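 Cell-free fluorescence assay of recombinant human CYP4F12 activity on a specific substrate, read 0.5 h after dosing. Primary screen in duplicate at 10 uM, then concentration series for actives; loss of signal fitted against acetonitrile negative control.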

[14] = biological target: rat CYP2A1, Cyp2a1 (gene 24894) (UniProt P11711); test: NVS_ADME_rCYP2A1: NovaScreen (NVS) CYP450-related Enzyme Activity (ADME) Assay for rat CYP2A1 (AID 2283114)
rat CYP2A1, Cyp2a1 (gene 24894), sequence (P11711 whole entry, looked up): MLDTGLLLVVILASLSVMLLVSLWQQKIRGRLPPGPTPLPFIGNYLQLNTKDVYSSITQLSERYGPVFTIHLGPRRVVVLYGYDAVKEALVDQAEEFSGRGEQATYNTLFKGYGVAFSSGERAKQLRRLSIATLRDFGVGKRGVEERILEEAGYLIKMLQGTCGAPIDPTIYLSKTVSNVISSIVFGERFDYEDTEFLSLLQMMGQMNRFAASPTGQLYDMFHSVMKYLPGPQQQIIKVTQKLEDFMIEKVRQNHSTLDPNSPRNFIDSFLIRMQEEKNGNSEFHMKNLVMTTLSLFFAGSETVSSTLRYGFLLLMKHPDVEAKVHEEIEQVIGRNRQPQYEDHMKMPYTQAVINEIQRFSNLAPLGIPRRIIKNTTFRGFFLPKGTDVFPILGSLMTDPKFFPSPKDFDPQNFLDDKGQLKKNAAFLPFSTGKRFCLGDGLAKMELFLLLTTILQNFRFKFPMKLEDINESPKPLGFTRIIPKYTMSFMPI
In short: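 Recombinant rat CYP2A1, cell-free, fluorogenic substrate turnover read by fluorescence intensity 0.75 h after dosing. Primary screen at 10 uM in duplicate; actives rerun as concentration-response up to 20 uM; loss of signal versus acetonitrile control.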

[15] = biological target: human CYP19A1, CYP19A1 (gene 1588) (UniProt P11511); test: NVS_ADME_hCYP19A1: NovaScreen (NVS) CYP450-related Enzyme Activity (ADME) Assay for human CYP19A1 (AID 2283098; active = hit-call score of the fitted dose curve at least 0.9, where 1 is the maximum;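 note: potency for inhibitors seen as loss of fluorescent enzyme signal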)
In short: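 Cell-free enzyme assay with recombinant protein and a specific fluorogenic substrate, read by fluorescence intensity 0.5 h after dosing. Primary screen ran in duplicate at 10 uM; actives were retested in concentration series. Loss of signal versus acetonitrile baseline.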

[16] = biological target: human CYP2A6, CYP2A6 (gene 1548) (UniProt P11509); test: NVS_ADME_hCYP2A6: NovaScreen (NVS) CYP450-related Enzyme Activity (ADME) Assay for human CYP2A6 (AID 2283099; active = hit-call score of the fitted dose curve at least 0.9, where 1 is the maximum)
human CYP2A6, CYP2A6 (gene 1548), sequence (P11509 whole entry, looked up): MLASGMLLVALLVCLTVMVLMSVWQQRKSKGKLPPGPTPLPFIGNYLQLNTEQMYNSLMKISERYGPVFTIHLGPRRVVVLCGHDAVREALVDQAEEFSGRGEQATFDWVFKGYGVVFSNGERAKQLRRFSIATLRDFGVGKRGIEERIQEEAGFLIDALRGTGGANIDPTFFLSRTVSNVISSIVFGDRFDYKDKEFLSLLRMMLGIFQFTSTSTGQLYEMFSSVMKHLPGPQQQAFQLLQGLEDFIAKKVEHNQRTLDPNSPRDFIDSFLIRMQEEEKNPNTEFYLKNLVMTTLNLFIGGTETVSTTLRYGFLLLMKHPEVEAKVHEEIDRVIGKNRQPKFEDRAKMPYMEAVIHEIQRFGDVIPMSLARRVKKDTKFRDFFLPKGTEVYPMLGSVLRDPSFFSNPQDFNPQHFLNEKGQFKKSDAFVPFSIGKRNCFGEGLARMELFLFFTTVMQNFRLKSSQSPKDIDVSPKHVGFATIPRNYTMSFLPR
In short: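 Compounds screened at 10 uM (duplicate) and, if active, titrated to a 20 uM top concentration against insect-cell-expressed CYP2A6. Loss of fluorescent product signal after 0.5 h, relative to acetonitrile baseline, indicates inhibition.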

[17] = biological target: human CYP2B6, CYP2B6 (gene 1555) (UniProt P20813); test: NVS_ADME_hCYP2B6: NovaScreen (NVS) CYP450-related Enzyme Activity (ADME) Assay for human CYP2B6 (AID 2283101; active = hit-call score of the fitted dose curve at least 0.9, where 1 is the maximum)
human CYP2B6, CYP2B6 (gene 1555), sequence (P20813 whole entry, looked up): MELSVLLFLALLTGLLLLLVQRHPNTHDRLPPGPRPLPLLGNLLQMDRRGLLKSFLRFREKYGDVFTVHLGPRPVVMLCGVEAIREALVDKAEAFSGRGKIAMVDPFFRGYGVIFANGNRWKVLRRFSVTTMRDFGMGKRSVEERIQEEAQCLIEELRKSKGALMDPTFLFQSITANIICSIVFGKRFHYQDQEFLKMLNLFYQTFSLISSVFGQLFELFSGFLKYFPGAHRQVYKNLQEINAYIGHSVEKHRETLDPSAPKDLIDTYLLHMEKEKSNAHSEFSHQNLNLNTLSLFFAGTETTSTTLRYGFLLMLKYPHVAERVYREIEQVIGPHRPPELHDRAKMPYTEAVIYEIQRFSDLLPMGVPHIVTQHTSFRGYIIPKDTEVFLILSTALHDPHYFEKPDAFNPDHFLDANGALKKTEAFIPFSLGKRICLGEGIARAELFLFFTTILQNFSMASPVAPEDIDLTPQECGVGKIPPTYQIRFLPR
In short: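 Recombinant human CYP2B6 with fluorogenic substrate, read by fluorescence intensity 1 h after dosing. Primary screen in duplicate at 10 uM, actives followed in concentration series; signal loss relative to acetonitrile control.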

Measured: AC50

E-selectin (Homo sapiens), sequence (P16581 whole entry, looked up): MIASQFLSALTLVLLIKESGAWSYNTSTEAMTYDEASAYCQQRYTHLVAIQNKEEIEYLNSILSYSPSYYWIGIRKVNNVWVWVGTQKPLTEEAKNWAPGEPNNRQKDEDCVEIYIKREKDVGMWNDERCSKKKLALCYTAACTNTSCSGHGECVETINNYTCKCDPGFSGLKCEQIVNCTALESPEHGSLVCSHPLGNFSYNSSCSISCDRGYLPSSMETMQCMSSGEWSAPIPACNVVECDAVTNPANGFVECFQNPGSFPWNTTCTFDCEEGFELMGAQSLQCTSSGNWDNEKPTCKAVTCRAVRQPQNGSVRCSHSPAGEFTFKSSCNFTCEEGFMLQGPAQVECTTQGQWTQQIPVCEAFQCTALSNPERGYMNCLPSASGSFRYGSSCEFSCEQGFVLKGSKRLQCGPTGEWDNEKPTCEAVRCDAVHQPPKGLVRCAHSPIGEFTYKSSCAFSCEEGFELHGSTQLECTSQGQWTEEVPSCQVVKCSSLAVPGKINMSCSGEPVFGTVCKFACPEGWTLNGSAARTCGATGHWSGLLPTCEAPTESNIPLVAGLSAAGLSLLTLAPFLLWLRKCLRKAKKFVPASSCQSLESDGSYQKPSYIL

CC(Cc1ccc(OCC(=O)O)cc1)NCC(O)c1csc(C(F)(F)F)n1 (configuration not stated)
inactive: CD69, CD69 (gene 969) | [1] | [2] | [3] | [4] | [5] | [6] | [7] | [8]

c1cc2c3c(cccc3c1)CC2
inactive: CD69, CD69 (gene 969) | [1] | [2] | [3] | [5] | [6] | [7]

CCCCOCCOP(=O)(OCCOCCCC)OCCOCCCC
inactive: CD69, CD69 (gene 969) | [1] | [2] | [3] | [4] | [5] | [6] | [7] | [8]

O=c1ssc(Cl)c1Cl
active: CD69, CD69 (gene 969) 6.02 µM | [1] 5.35 µM | [2] 4.28 µM | [3] 9 µM | [5] 8.19 µM | [6] 1.94 µM | [7] 6.23 µM

C=CC(=O)OCC(CC)(COC(=O)C=C)COC(=O)C=C
active: CD69, CD69 (gene 969) 2.3 µM | [1] 2.6 µM | [2] 1.36 µM | [3] 3.36 µM | [4] 2.93 µM | [5] 1.7 µM | [6] 0.587 µM | [7] 3.38 µM | [8] 2.4 µM

Cc1ccc2c(c1N)C(=O)c1ccccc1C2=O
active: [9] 5 µM | [10] 0.0118 µM | [8] 3.02 µM
inactive: CD69, CD69 (gene 969) | [1] | [2] | [3] | [4] | [5] | [6] | [7] | [11]

CCOP(=S)(NC(C)C)Oc1ccccc1C(=O)OC(C)C (configuration not stated)
inactive: CD69, CD69 (gene 969) | [1] | [2] | [3] | [5] | [6] | [7]

ClC(Cl)(Cl)c1ccccc1
inactive: CD69, CD69 (gene 969) | [1] | [2] | [3] | [5] | [6] | [7]

O=P(Oc1ccccc1)(Oc1ccccc1)Oc1ccccc1
active: CD69, CD69 (gene 969) 31.6 µM | [1] 29 µM | [2] 33.7 µM | [3] 31.3 µM | [5] 30.2 µM | [6] 32.2 µM | [7] 29.3 µM | [12] 5.67 µM | [8] 0.872 µM
inactive: [4]

O=S1(=O)OCC2C(CO1)C1(Cl)C(Cl)=C(Cl)C2(Cl)C1(Cl)Cl (configuration not stated)
inactive: CD69, CD69 (gene 969) | [1] | [2] | [3] | [4] | [5] | [6] | [7]
active: [8] 2.43 µM

CC(C)(C)c1ccc(O)cc1
inactive: CD69, CD69 (gene 969) | [1] | [2] | [3] | [5] | [6] | [7]

CCOP(=S)(OCC)SCSc1ccc(Cl)cc1
inactive: [3] | [7]
active: CD69, CD69 (gene 969) 20 µM | [1] 20 µM | [2] 20 µM | [5] 20 µM | [6] 14.2 µM

CCC1(c2ccccc2)C(=O)N=C(O)NC1=O (configuration not stated)
inactive: CD69, CD69 (gene 969) | [1] | [2] | [3] | [4] | [5] | [6] | [7] | [13]

CCOP(=S)(OCC)SCn1nnc2ccccc2c1=O
inactive: CD69, CD69 (gene 969) | [1] | [3] | [4] | [5] | [6] | [7]
active: [2] 15.9 µM | [10] 1.43 µM | [8] 3.57 µM

Nc1ccc(Cl)cc1
inactive: CD69, CD69 (gene 969) | [1] | [2] | [3] | [5] | [6] | [7]

O=C(O)C(F)(F)OC(F)(F)C(F)(F)OC(F)(F)C(=O)O
inactive: CD69, CD69 (gene 969) | [1] | [2] | [3] | [5] | [6] | [7]

OCC(F)(F)OC(F)(F)C(F)(F)OC(F)(F)C(F)(F)OC(F)(F)F
active: CD69, CD69 (gene 969) 24.4 µM and 45.7 µM | [1] 45.9 µM and 24.8 µM | [2] 39.4 µM and 45.2 µM | [5] 43.9 µM and 43.4 µM | [6] 39 µM and 21 µM | [7] 30 µM
inactive: [3] | [7]

CO/N=C(/C(=O)OC)c1ccccc1COc1ccccc1C
active: [12] 9.98 µM | [10] 6.5 µM | [8] 2.85 µM | [14] 4.24 µM

O=[N+]([O-])c1ccccc1
inactive: CD69, CD69 (gene 969) | [1] | [2] | [3] | [5] | [6] | [7] | [13]

[N-]=[N+]=[N-]
inactive: CD69, CD69 (gene 969) | [1] | [2] | [3] | [5] | [6] | [7]

O=S(=O)(c1ccc(O)cc1)c1ccc(O)cc1
active: [15] 8.81 µM

Nc1ccc2ccccc2c1
inactive: CD69, CD69 (gene 969) | [1] | [3] | [5] | [6] | [7] | [16]
active: [2] 4.16 µM | [17] 1.45 µM | [12] 7.68 µM | [8] 2.58 µM
